The supplement of paper PMC6555819

Columns and labels:
Assay in all cases: PBM binding z-score (relative to random genomic background probes); higher = stronger binding; sequences stand for … in GC…GCGATTGACAGCGTAGAATGAAGG
[1] = test system: FXR:RXRa (NR concentration 270 nM, RXRa partner concentration 90 nM)
Procedure, shortened: (§1)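 Ligand-free nuclear receptor dimers were bound for 1 h to custom Agilent 4×180K protein-binding microarrays. Detection used antibodies against each partner (one per run). Binding z-scores rest on regression-normalized fluorescence, with random background probes as the reference.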

[2] = test system: LXRa:RXRa (NR concentration 270 nM, RXRa partner concentration 90 nM)
Procedure, shortened: as §1

[3] = test system: LXRa homodimer (NR concentration 270 nM)
Procedure, shortened: as §1

[4] = test system: LXRb:RXRa (NR concentration 270 nM, RXRa partner concentration 90 nM)
Procedure, shortened: as §1

[5] = test system: LXRb homodimer (NR concentration 270 nM)
Procedure, shortened: as §1

[6] = test system: PPARa:RXRa (NR concentration 270 nM, RXRa partner concentration 90 nM)
Procedure, shortened: as §1

[7] = test system: PPARg:RXRa (NR concentration 180 nM, RXRa partner concentration 90 nM)
Procedure, shortened: as §1

[8] = test system: PPARg:RXRa 270nM:90nM, anti-RXR (NR concentration 270 nM, RXRa partner concentration 90 nM)
Procedure, shortened: as §1

[9] = test system: PPARg:RXRa 30nM:10nM, anti-RXR (NR concentration 30 nM, RXRa partner concentration 10 nM)
Procedure, shortened: as §1

[10] = test system: PPARg:RXRa 90nM:30nM, anti-RXR (NR concentration 90 nM, RXRa partner concentration 30 nM)
Procedure, shortened: as §1

[11] = test system: PPARg:RXRa DBDmut IVT, anti-RXR (DBD mutation: RXRa K156A/R161A, NR concentration 270 nM, RXRa partner concentration 90 nM)
Procedure, shortened: as §1

[12] = test system: PPARg:RXRa IVT, anti-PPARg (NR concentration 270 nM, RXRa partner concentration 90 nM)
Procedure, shortened: as §1

[13] = test system: PPARg DBDmut:RXRa IVT, anti-PPARg (DBD mutation: PPARg1 K132A/R137A, NR concentration 270 nM, RXRa partner concentration 90 nM)
Procedure, shortened: as §1

[14] = test system: PPARg DBDmut IVT, anti-PPARg (DBD mutation: PPARg1 K132A/R137A, NR concentration 270 nM)
Procedure, shortened: as §1

[15] = test system: PPARg homodimer (NR concentration 180 nM)
Procedure, shortened: as §1

[16] = test system: PXR:RXRa (NR concentration 270 nM, RXRa partner concentration 90 nM)
Procedure, shortened: as §1

[17] = test system: PXR homodimer (NR concentration 270 nM)
Procedure, shortened: as §1

[18] = test system: RARa:RXR (NR concentration 270 nM, RXRa partner concentration 90 nM)
Procedure, shortened: as §1

[19] = test system: RARa homodimer (NR concentration 270 nM)
Procedure, shortened: as §1

[20] = test system: RARb:RXRa (NR concentration 270 nM, RXRa partner concentration 90 nM)
Procedure, shortened: as §1

| Sequence | PBM binding z-score [1] | PBM binding z-score [2] | PBM binding z-score [3] | PBM binding z-score [4] | PBM binding z-score [5] | PBM binding z-score [6] | PBM binding z-score [7] | PBM binding z-score [8] | PBM binding z-score [9] | PBM binding z-score [10] | PBM binding z-score [11] | PBM binding z-score [12] | PBM binding z-score [13] | PBM binding z-score [14] | PBM binding z-score [15] | PBM binding z-score [16] | PBM binding z-score [17] | PBM binding z-score [18] | PBM binding z-score [19] | PBM binding z-score [20] |
| --- | --- | --- | --- | --- | --- | --- | --- | --- | --- | --- | --- | --- | --- | --- | --- | --- | --- | --- | --- | --- |
| CCTGCTAGGTCATGGTCAGCTTATCTACAGTATG | 3.54 | 2.53 | 0.0847 | 1.71 | -0.512 | 3.19 | 2.2 | 2.64 | 0.566 | 1.77 | 4.34 | 3.48 | 0.0412 | -0.178 | 1.32 | 1.35 | -0.301 | 2.36 | 0.172 | 3.81 |
| CTCGAAAGGTCGTGCTCAGGTCAGTATACCAAAC | 5.86 | 5.15 | 1.44 | 4.15 | 0.558 | 5.2 | 3.19 | 4.09 | 1.06 | 2.7 | 1.1 | 2.14 | 1.37 | 1.38 | 3.94 | 5.57 | 1.25 | 6.37 | 0.951 | 4.41 |
| GGACCGAGGGCAAAGTTGATAGCATCTGTCGACG | 1.12 | 0.801 | -0.42 | 0.811 | -0.953 | 2.74 | 3.41 | 4.82 | 2.42 | 4.42 | 0.973 | 1.67 | -0.427 | -0.551 | 0.198 | 1.04 | -0.387 | 1.26 | -0.439 | 2.4 |
| CCTACTGGGCCATTCAGAGGTCATTGGTCATATG | 2.52 | 4.22 | 7.04 | 3.5 | 0.551 | 3.65 | 2.66 | 3.38 | 1.1 | 2.4 | 3.85 | 4.26 | -0.0478 | 0.266 | 1.61 | 4.57 | 2.34 | 4.46 | 0.727 | 3.03 |
| CCTTACGGGTCACGAGGTTATCGCACGACGAGCG | 6.89 | 4.91 | 0.648 | 4.02 | 0.0453 | 5.78 | 7.31 | 6.79 | 3.29 | 5.64 | 4.34 | 5.24 | 1.36 | 0.803 | 3.23 | 4.75 | 0.615 | 6.45 | 0.798 | 4.5 |
| ATCTCTAGGTAAGACTCAGTTCAGTGAGGAACGC | 0.151 | 0.565 | 0.658 | -0.0789 | 0.649 | 0.134 | 0.166 | 0.25 | 0.0695 | 0.181 | 1.94 | 1.26 | 0.558 | 0.604 | 0.314 | 0.836 | 1.56 | 0.193 | 0.359 | 0.376 |
| TCTCAGAGGACACGAAAGGTCAGAGCTCGACATC | 3.13 | 4.15 | 3.56 | 3.12 | 0.409 | 3.52 | 1.66 | 3.01 | 3.08 | 2.85 | 1.77 | 1.57 | -0.124 | -0.022 | 3.62 | 4.28 | 0.423 | 4.62 | 1.56 | 4.44 |
| CCGACTGGAGCATAAGGTTACCATAAGCCAGCCC | 0.0844 | 1.93 | 0.131 | 0.754 | -0.551 | 0.887 | 0.85 | 1.49 | -0.133 | 0.657 | 0.771 | 0.172 | -0.467 | -1.49 | -0.0887 | 0.241 | -0.0972 | 1.11 | 0.0423 | 0.916 |
| CAAACTAGGTCAAGTGGTCAAAGTCCGCTTCCCG | 4.81 | 3.79 | 1.15 | 2.42 | 0.597 | 5.45 | 8.38 | 7.13 | 5.18 | 6.97 | 8.23 | 8.54 | 2.88 | 1.21 | 2.1 | 2.11 | 0.168 | 3 | 0.47 | 4.38 |
| GCATATAGGTCATACAAGGTGAAAGTCCGATTGT | 6.4 | 5.8 | 2.37 | 4.27 | 0.913 | 5.75 | 7.36 | 6.55 | 4.09 | 6.05 | 6.81 | 7.41 | 3.79 | 2.08 | 2.85 | 4.68 | 0.812 | 4.41 | 1.09 | 4.29 |
| ATATGTAGGCTAGCTGGGGTCATTCAGACTAGGC | 3.46 | 3.2 | 1.14 | 3.49 | -0.151 | 4.32 | 3.2 | 3.64 | 1.1 | 2.83 | 4.55 | 3.66 | 1.11 | 0.266 | 1.81 | 5.32 | 2.19 | 5.28 | 0.344 | 2.28 |
| TCATACAGGTAATACAGGTGAAAGTCGGCATCTA | 0.813 | 1.42 | 0.615 | 1.31 | 0.285 | 1.88 | 0.982 | 2.34 | 3.85 | 3.1 | 3.1 | 2.32 | 1.11 | 1.28 | 1.24 | 0.855 | 0.48 | 1.23 | 1.28 | 0.835 |
| CCTTACGGGTCAGTCCAGGTTATAGCATCGGAGT | 3.69 | 3.88 | 0.251 | 1.74 | -0.12 | 2.85 | 1.11 | 1.64 | 0.319 | 0.821 | 1.7 | 2.05 | -0.331 | -0.72 | 1.36 | 4.25 | 0.276 | 2.69 | 0.405 | 3.31 |
| AGTCAAAGTTCACTAGCTAACGTAAGATTCAGCT | 4.87 | 4.82 | 2.93 | 3.04 | 1.11 | 3.91 | 5.29 | 5.49 | 2.82 | 4.54 | -0.129 | 1.99 | 0.927 | 0.426 | 1.85 | 3.57 | 1.99 | 2.79 | 0.935 | 4.56 |
| CCTTACGGGTCACGAGGTTCTAGCACGACGAGCG | 6.53 | 4.22 | -0.19 | 3.53 | 0.0881 | 5.66 | 6.59 | 6.31 | 3.2 | 5.36 | 4.32 | 5.09 | 0.979 | -0.156 | 2.86 | 4.06 | -0.111 | 5.48 | 0.989 | 4.41 |
| CCGACTGGGGCAGGAAGGTTACCATACCATCCGG | -0.0935 | -0.228 | -0.392 | -0.202 | -0.995 | 0.76 | 0.782 | 0.189 | -0.465 | -0.0165 | 1.39 | 2.05 | -0.739 | -1.79 | 0.462 | -0.00877 | -0.202 | 0.286 | -0.388 | 0.913 |
| ATCTCTAGGTAACCAAGTTAAGTGAATGCCGAAC | 0.211 | 0.255 | 0.398 | 0.412 | 0.551 | 0.58 | 0.376 | 0.507 | 0.346 | 0.476 | 3.43 | 2.78 | 0.758 | 1.07 | 0.347 | 0.282 | 0.739 | 0.368 | 1.13 | 0.317 |
| GCTTACGGGTCAAAGGTGATAGCATGAATAGAAT | 6.24 | 4.59 | 0.0435 | 4.64 | 0.353 | 6.57 | 10.2 | 8.54 | 7.83 | 9.26 | 5.42 | 5.3 | 1.11 | 0.857 | 2.81 | 4.78 | -0.0532 | 6.93 | 0.406 | 4.09 |
